Source: PubChem BioAssay
SUMO HTRF inh: inhibitors of in vitro SUMOylation cascade, primary screen, biochemical, HTRF, uHTS; HTRF SUMOylation assay, SAE1/SAE2 + UBC9; SUMO-conjugating enzyme UBC9 (Homo sapiens), P63279; inhibition, % at 35 µM; 290,000 tested, 0.36% active; in the data active = inhibition above about 50%, passing the limit was not always enough
sPLA2-III inh: human group III sPLA2 inhibitors, primary screen, biochemical, QFRET, BODIPY PC-A2 liposome substrate. Group 3 secretory phospholipase A2 (Homo sapiens), Q9NZ20. QFRET BODIPY PC-A2 liposome hydrolysis, fluorescence. inhibition, % at 12.2 µM. 370,000 tested, 0.56% active. AID 743126, 2013;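 active = inhibition above mean plus 3 SD of compounds lying within the high and low control bounds, cut at about 19% in these data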;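 also: 0% = median of test compound wells and 100% = no enzyme DMSO wells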
Target sequence (Q9NZ20 whole entry, looked up): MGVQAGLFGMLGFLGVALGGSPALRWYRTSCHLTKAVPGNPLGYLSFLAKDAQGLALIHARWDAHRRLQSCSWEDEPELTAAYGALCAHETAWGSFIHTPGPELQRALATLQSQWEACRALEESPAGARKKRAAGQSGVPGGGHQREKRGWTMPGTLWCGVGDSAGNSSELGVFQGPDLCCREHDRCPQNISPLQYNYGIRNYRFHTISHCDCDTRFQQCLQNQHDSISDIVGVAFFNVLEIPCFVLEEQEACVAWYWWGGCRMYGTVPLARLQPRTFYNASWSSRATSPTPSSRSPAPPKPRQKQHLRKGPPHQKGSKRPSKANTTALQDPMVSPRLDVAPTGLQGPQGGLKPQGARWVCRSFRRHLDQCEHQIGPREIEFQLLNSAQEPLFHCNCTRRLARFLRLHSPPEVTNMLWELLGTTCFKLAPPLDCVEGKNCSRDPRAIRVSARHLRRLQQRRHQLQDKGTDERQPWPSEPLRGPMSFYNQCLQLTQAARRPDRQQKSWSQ
UBC13 inh: UBC13 polyubiquitin chain formation inhibitors, primary screen, biochemical, TR-FRET, uHTS; Ubiquitin-conjugating enzyme E2 N (Homo sapiens), P61088; inhibition, % at 20 µM; 330,000 tested, 0.47% active; in the data active = inhibition above about 45%, passing the limit was not always enough
NR3A LBD binder: binders of NR3A ligand-binding domain, primary screen, biophysical, differential scanning fluorimetry, uHTS; AID 1259313, 2017; NR3A LBD differential scanning fluorimetry, Tm shift; 0% = protein alone, 100% = glycine-bound protein; 340,000 tested, 2.5% active; Tm shift relative to glycine control, % at 25 µM;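 active = melting temperature shift of at least 10% of the positive control shift, at one fixed dose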
Casp3 counter: CASP3 inhibitor validation, counterassay for project on UBE2N polyubiquitination blockers, biochemical, one dose | shares compounds with UBC13 inh | Recombinant caspase-3, Caspase-Glo 3/7 luminescence, 60 min | inhibition, % at 20 µM | 1,400 tested, 4% active | AID 488856, 2010;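 active = mean inhibition across replicates above about 26%, limit read from the data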;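 also: plate controls were DMSO with caspase-3 for no effect and DMSO wells lacking enzyme for full effect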
UBC13 conf: UBC13 polyubiquitination inhibitors, single-point retest, confirmation, biochemical, TR-FRET, single concentration. 1,400 tested, 68% active. inhibition, % at 10 µM. shares compounds with UBC13 inh; in the data active = inhibition above about 45%
* hit, by the source's call; x = not tested or not shown. Hits are enriched below; roughly 3.3% of the tested compounds scored in any of these assays.

SMILES	SUMO HTRF inh	sPLA2-III inh	UBC13 inh	NR3A LBD binder	Casp3 counter	UBC13 conf
COc1ccccc1N(C(=O)CCl)c1cn(C(C)=O)c2ccccc12	10	-7	5	1	x	x
CSc1cccc(NC(=S)NN(C)C)c1	6	4	3	1	x	x
O=C(CSc1nnc(-c2cccs2)o1)c1ccc2c(c1)OCO2	x	-13	x	x	x	x
COc1ccc(Cn2cc(COC(=O)N3CCOCC3)nn2)cc1	x	6	x	x	x	x
CCOC(=O)C1CCN(C(=O)C(C)(C)NC(=O)Nc2ccc(Cl)cc2Cl)CC1	x	6	x	x	x	x
C/C(=N\Nc1nc2ccccc2nc1C)c1ccccc1O	18	1	-14	2	x	x
COc1ccc(NC(=O)CSc2ccccc2)c(OC)c1	15	2	4	1	x	x
N#C/C(=C/c1cn(-c2ccccc2)nc1-c1cccc(OCc2ccc(F)cc2)c1)C(=O)NCCCn1ccnc1	-12	-8	-14	-7	x	x
CC(COc1cc(F)cc(C#N)c1)CN1CCC(C(O)(c2ccccc2)c2ccccc2)CC1 (stereo not given)	x	-20	x	x	x	x
CC(C)(C)c1ccc(C(=O)NCCCN2CCN(CCCNC(=O)c3ccc(C(C)(C)C)cc3)CC2)cc1	-31	-16	66*	-1	-5	74*
CN1C2=N[C@@H](c3cccc(C(F)(F)F)c3)CC(=O)N2/C(=C\c2ccccc2)[C@H]1c1ccccc1	x	10	x	x	x	x
O=C(NNC(=O)c1cc2ccccc2cc1O)c1cccs1	-22	14	7	-4	x	x
Cc1c(CCOC(=O)CC23CC4CC(CC(C4)C2)C3)sc[n+]1CC(=O)c1ccc(Br)cc1	-5	17	47*	-6	2	69*
COc1cccc(C(=O)N=c2sc3c(C)ccc(OC)c3n2C)c1	9	-5	23	12*	x	x
CCOC(=O)N1CCC(NC(=O)c2cc(C)c3c(C)nn(-c4ccccc4)c3n2)CC1	3	-3	45*	0	-3	23
CC(=NN1CCN(Cc2ccccc2Cl)CC1)c1ccc(O)cc1	x	11	x	x	x	x
COc1ccc(-c2nnc(SCC(=O)N/N=C(\C)c3ccc(-c4ccccc4)cc3)n2-c2ccc(C)cc2)cc1	x	-1	x	x	x	x
Cc1ccc(O)c(-c2cc(C(=O)NCc3ccncc3)[nH]n2)c1	20	-1	9	0	x	x
CCOC(=O)c1c(NC(=S)Nc2cc([N+](=O)[O-])ccc2OC)sc2c1CCCCC2	-10	x	-16	x	x	x
CC(C)(C)OC(=O)N1CCC[C@H]1C(=O)N/N=C/c1cccc2cccnc12	18	6	-13	14*	x	x
COc1cccc(/C=N/NC(=O)CCCC(=O)Nc2ccc(Br)cc2)c1	-3	-11	9	20*	x	x
COc1ccccc1[C@@H]1C(c2cccc(C)c2)=NN(c2ccccc2)[C@H]1C(=O)N1CCOC1=O	20	7	46*	-4	-2	46*
COc1ccc(-c2c(-c3cc(OC)cc(OC)c3)n(C)c3ccc(Br)cc23)cc1	x	8	48*	4	2	42
CC(C)c1cc(C(C)C)c(S(=O)(=O)NCC(=O)N2CCN(c3ncccn3)CC2)c(C(C)C)c1	x	-3	x	x	x	x
CCC(=O)NC(=S)NNC(=O)c1ccc([N+](=O)[O-])cc1	-12	2	68*	-1	4	87*
SMILES	SUMO HTRF inh	sPLA2-III inh	UBC13 inh	NR3A LBD binder	Casp3 counter	UBC13 conf
CC(C)(C)c1ccc(S(=O)(=O)N2CCCC(C(=O)NCCN3CCC(Cc4ccccc4)CC3)C2)cc1 (stereo not given)	x	0	x	x	x	x
C#CCOCCOCCOCCNc1nc(N2CCN(C(=O)[C@H](CCCCN)n3cc(CN)nn3)CC2)nc(N2CCN(C(=O)[C@H](CCCCN)n3cc(CN)nn3)CC2)n1	x	10	103*	3	-8	112*
CCOC(=O)CSc1nc2ccccc2c(=O)n1CCCCCC(=O)NCc1ccco1	29	-2	47*	0	-1	47*
COc1cc2nc(N(CCCN(C)C)C(=O)c3ccc(S(=O)(=O)N4CCc5ccccc5C4)cc3)sc2cc1OC	x	-16	71*	1	-1	105*
C#CCOCCOCCOCCNc1nc(N2CCN(C(=O)CCCCCCCCCCNC(=O)[C@@H](CCC(=O)O)n3cc(CCCCCN)nn3)CC2)nc(N2CCN(C(=O)CCCCCCCCCCNC(=O)[C@H](CO)n3cc(CCCCCN)nn3)CC2)n1	x	x	102*	-1	-4	74*
Cc1ccc2cc3c(nc2c1)N(c1ccccc1)CC3	15	2	46*	0	0	32
Cn1c2ccc(F)cc2c2nc3ccccc3nc21	13	4	51*	-3	9	14
CCN(CC)CCOc1ccc(/C(=C(/Cl)c2ccccc2)c2ccccc2)cc1	-17	-7	73*	4	-3	56*
NCC12CC3CC(C1)CC(c1ccc(Cl)cc1)(C3)C2	-1	11	57*	-4	-4	76*
c1nc(NCC2CCCOC2)c2cc(-c3ccc4c(c3)OCO4)ccc2n1 (stereo not given)	x	17	x	x	x	x
CCN(Cc1cn(Cc2ccccc2)nn1)S(=O)(=O)c1ccc(N2CCCC2)cc1Br	x	-10	x	x	x	x
C#CCOCCOCCOCCNc1nc(N2CCN(C(=O)[C@H]([C@@H](C)CC)n3cc(CCCN=C(N)N)nn3)CC2)nc(N2CCN(C(=O)[C@H](CCCCN)n3cc(CCCC)nn3)CC2)n1	8	-26	71*	0	0	47*
COc1ccc2sc(N(CCCN(C)C)C(=O)c3ccc(S(=O)(=O)N(C)Cc4ccccc4)cc3)nc2c1	x	-1	48*	-4	-2	93*
Cc1ccc(S(=O)(=O)n2cc(C=O)c3ccccc32)cc1	6	-8	83*	0	5	85*
